# Screening results from PubChem.
# Hits are enriched below; roughly 3.6% of the tested compounds scored in any of these assays.
# LGR2 inh: Drosophila LGR2 receptor signaling inhibition; inhibition, % at 9.99 µM; HEK293 LGR2, CRE-luciferase, bursicon-stimulated, 4 h; hit rate 0.35% among 380,000;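 active = drop in luminescence signal, shown as inhibition above about 50% in the replicate tests, limit read from the data, passing the limit was not always enough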;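 also: agonist challenge used bursicon conditioned medium at about half maximal strength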
# Mdm2-MdmX inh: inhibitors of human Mdm2/MdmX interaction. AID 485346. O15151+Q00987. inhibition, % at 8 µM. SaOS-2 split-luciferase Mdm2/MdmX complementation, luminescence. hit rate 3% among 330,000;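 active = inhibition of at least 50% at 8 µM in the primary screen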
# Target sequence (O15151 whole entry, looked up): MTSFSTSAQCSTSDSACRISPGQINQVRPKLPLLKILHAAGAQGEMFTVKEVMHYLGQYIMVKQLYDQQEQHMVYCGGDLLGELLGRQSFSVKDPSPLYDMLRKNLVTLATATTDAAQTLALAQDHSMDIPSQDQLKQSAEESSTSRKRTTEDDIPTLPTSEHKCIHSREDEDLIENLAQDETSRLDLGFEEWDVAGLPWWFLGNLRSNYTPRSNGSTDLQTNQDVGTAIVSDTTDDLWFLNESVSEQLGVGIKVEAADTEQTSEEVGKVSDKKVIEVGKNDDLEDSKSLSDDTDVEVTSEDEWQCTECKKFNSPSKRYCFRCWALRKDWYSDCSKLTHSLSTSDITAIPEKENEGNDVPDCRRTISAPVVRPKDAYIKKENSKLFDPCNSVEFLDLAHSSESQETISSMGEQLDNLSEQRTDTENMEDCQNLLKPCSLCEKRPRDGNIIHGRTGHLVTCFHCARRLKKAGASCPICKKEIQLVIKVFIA
# Target sequence (Q00987 whole entry, looked up): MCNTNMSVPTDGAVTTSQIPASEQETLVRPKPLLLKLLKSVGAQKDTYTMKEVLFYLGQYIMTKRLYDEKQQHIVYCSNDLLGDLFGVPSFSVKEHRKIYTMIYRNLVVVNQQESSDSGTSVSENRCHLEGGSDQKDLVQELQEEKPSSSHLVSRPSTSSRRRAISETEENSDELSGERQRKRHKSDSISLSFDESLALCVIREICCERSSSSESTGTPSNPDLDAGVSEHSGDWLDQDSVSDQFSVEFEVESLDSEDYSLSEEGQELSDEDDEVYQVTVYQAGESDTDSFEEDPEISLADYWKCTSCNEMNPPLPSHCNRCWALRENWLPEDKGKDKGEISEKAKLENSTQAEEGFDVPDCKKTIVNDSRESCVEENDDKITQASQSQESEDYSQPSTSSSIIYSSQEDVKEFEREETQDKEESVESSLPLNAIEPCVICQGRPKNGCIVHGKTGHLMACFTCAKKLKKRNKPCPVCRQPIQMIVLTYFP
# KKLEB tox: CF airway cell cytotoxicity counter-screen | KKLEB CF airway cells viability, ATPlite luminescence, overnight; stronger effect = lower value; cells stimulated with P. aeruginosa culture filtrate | activity change (cytotoxicity), % at 5 µM | hit rate 0.36% among 360,000 | AID 602141;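 active = corrected activity change at or below -50% at 5 µM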
# HSP90 refold inh: inhibitors of HSP90 luciferase refolding in rabbit reticulocyte lysate; luciferase refolding luminescence, 3 h; inhibition, % at 5.6 µM; hit rate 0.91% among 290,000; AID 1789;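 active = inhibition above the screen-wide mean plus 3 SD, computed separately per campaign, cut at about 16% in these data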;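 also: 0% = DMSO wells and 100% = 60 µM geldanamycin wells; inhibitors lower the luminescence because luciferase stays unfolded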
# Peg3 promoter: reduces Peg3 promoter-driven luciferase expression in HeLa | HeLa PEG-Prom luciferase reporter, luminescence, overnight | inhibition, % at 20 µM | hit rate 1.7% among 360,000 | AID 588405;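 active = inhibition of at least 50% at 20 µM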
# CF NFkB block: inhibitors of cystic fibrosis induced NF-kB | KKLEB NF-kB-GFP reporter, PAF-induced, GFP fluorescence overnight | hit rate 0.86% among 360,000 | AID 588850 | inhibition, % at 5 µM;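 active = at least 50% inhibition at 5 µM, scaled per plate between neutral and stimulator controls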;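 also: PAF is a Pseudomonas aeruginosa culture filtrate used as stimulus; plate controls were PAF-stimulated DMSO wells for no effect and unstimulated DMSO wells for full effect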
# Mdm2 MdmX conf: human Mdm2/MdmX binding inhibition, confirmed; luminescent assay; hit rate 55% among 10,000; shares compounds with Mdm2-MdmX inh; inhibition, % at 8 µM; in the data active = inhibition above about 40%
# FLuc counter: counter-screen for Mdm2/MdmX inhibitors: full-length luciferase | SaOS-2 full-length luciferase counterscreen, luminescence | AID 504607 | shares compounds with Mdm2-MdmX inh | inhibition, % at 8 µM | hit rate 77% among 6,200;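 active = mean inhibition at 8 µM reaching about 37%, which flags the compound as non-specific, limit read from the data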;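 also: p53-null SaOS-2 cells with luciferase driven by a doxycycline-inducible promoter; compound on cells about two nights before reading with doxycycline added after day one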
# The depositor's hits bear a star; / = no result given.
SMILES,LGR2 inh,Mdm2-MdmX inh,KKLEB tox,HSP90 refold inh,Peg3 promoter,CF NFkB block,Mdm2 MdmX conf,FLuc counter
CC(=O)Nc1sc(N/N=C/c2ccccc2)nc1-c1ccc(C)cc1,-29,-12,-1,0,-32,-11,/,/
COc1cc(/C=C/c2ccc3cccc(O)c3n2)cc(Cl)c1OC,-49,100*,-4,-3,-45,-6,-35,/
Cn1nc(C(F)(F)F)c(/C=N/OC(=O)c2ccccc2)c1SCc1ccc(Cl)cc1,/,33,0,-4,27,-7,/,/
OCCNc1nc(Nc2ccccc2)nc2ccccc12,/,11,-9,-1,-5,-9,/,/
CCOC(=O)c1ccc(Nc2cc(C)nc(-c3ccccc3)n2)cc1,1,56*,-8,-4,27,-17,66*,57*
C[C@@H]1CN([C@H](C)CO)C(=O)CCCn2cc(nn2)CO[C@@H]1CN(C)C(=O)C1CC1,0,/,/,/,/,/,/,/
C/C=C/c1ccc2c(c1)O[C@@H](CN(C)C(=O)c1ccc(F)cc1)[C@H](C)CN([C@H](C)CO)S2(=O)=O,4,/,/,/,/,/,/,/
COc1ccc(OC)c2sc(N(CCCN(C)C)C(=O)c3ccc(S(=O)(=O)N4CCc5ccccc5C4)cc3)nc12,/,99*,/,/,/,/,100*,1
O=C(C[C@H]1C/C=C\C[C@H](Cc2ccc(F)cc2)C(=O)O[C@@H](c2ccccc2)CNC1=O)N[C@@H](CO)Cc1ccccc1,-6,6,-8,/,42,-15,/,/
CCc1ccc2nc(SCC(=O)Nc3ccccc3N3CCOCC3)c(C#N)cc2c1,-3,67*,-7,2,37,6,60*,46*
O=C(Cc1ccccn1)NCC[C@@H]1CC[C@H](NC(=O)Nc2ccc(Cl)cc2)[C@H](CO)O1,5,/,/,/,/,/,/,/
CCc1ccc(OCC(=O)NC(NC(=S)Nc2ccc(Cl)cc2)C(Cl)(Cl)Cl)cc1 (stereo unspecified),27,84*,-16,-4,52*,27,92*,22
Cn1c(=O)[nH]c(=O)c2c1nc(Br)n2Cc1cccc(Br)c1,-5,18,-4,1,-4,4,/,/
Cc1ccc([N+](=O)[O-])cc1N(CC(=O)Nc1ccc(S(=O)(=O)Nc2cccc(C(F)(F)F)c2)cc1)S(C)(=O)=O,11,55*,-7,2,39,-2,45*,39*
Cc1noc(C)c1S(=O)(=O)Nc1ccc2c(c1)C(=O)N([C@@H](C)CO)C[C@@H](C)[C@H](CN(C)Cc1ccc3c(c1)OCO3)OCCCC[C@@H](C)O2,-2,/,/,/,/,/,/,/
CCN(CC)CCOC(=O)c1ccc(N/C=C(/C#N)c2nc(-c3cccc(OC)c3)cs2)cc1,/,61*,-3,1,-4,7,9,/
O=[N+]([O-])c1cccc(C2NCC(c3ccccc3Cl)c3c2[nH]c2ccccc32)c1 (stereo unspecified),-8,29,-2,5,32,8,/,/
CCCCCCn1ccc(=N)cc1,/,35,2,4,7,-2,/,/
COC(=O)Nc1nc2ccc(C(=O)c3cccs3)cc2[nH]1,11,53*,9,/,-158,60*,57*,126*
Nc1ccc(Cc2nc3cc4ccccc4cc3[nH]2)cc1,/,69*,/,0,/,/,34,70*
CCOc1ccc2[nH]c3c(NCCO)ncnc3c2c1,-9,-2,-2,0,-39,21,/,/
CCOc1cccc2sc(N(CCN(C)C)C(=O)c3cc4ccccc4cc3OC)nc12,5,69*,-32,-1,32,25,28,/
O=C(CCS(=O)(=O)c1ccccc1)Nc1nc2cc3c(cc2s1)OCCO3,-39,57*,-23,-2,-87,45,28,/
COc1cccc(CNc2ncnc3ccc(-c4c(C)noc4C)cc23)c1,-8,85*,-33,/,-38,11,73*,31
CO[C@@H]1CN(C)C(=O)c2ccc(NC(=O)C3CC3)cc2OC[C@H](C)N(CC2CC2)C[C@@H]1C,0,/,/,/,/,/,/,/
